Data as given in PubChem BioAssay (NCATS).
Results filed as inconclusive are left out. Activity calls are given as the source filed them. Calls come from the whole dose curve; as a rule, active = well fitted cell-killing curve with a large enough effect; inconclusive = small, poorly fitted or top-dose-only effect, or effect the other way; inactive = no such curve, though single readings can be large or run the other way.

assay: qHTS of pediatric cancer cell lines to identify multiple opportunities for drug repurposing: Confirmatory screen for NB1643 cells (AID 1347109); settings: NB1643 neuroblastoma cell viability; series mostly up to 45.9 µM; note: nearly all actives have a fitted effect of over 45% in size
How it was run: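 Viability after 48 h compound treatment at 37C, 500-1,000 cells/well, read as ATP luminescence with CellTiter-Glo. Primary screens used 11-point (MIPE, 0.78 nM-46 µM) or 8-point (NPC, 0.59 nM-46 µM) final concentrations; follow-up screens used 11-point dilutions.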
Potency is the fitted concentration of half-maximal effect.

| SMILES | Potency |
| --- | --- |
| NS(=O)(=O)c1cccc2c1C(=O)c1cccc(O)c1C2=O | 2.93 µM (active) |
| Cc1nnc(C(C)C)n1C1C[C@H]2CC[C@@H](C1)N2CC[C@H](NC(=O)C1CCC(F)(F)CC1)c1ccccc1 (stereo partly specified) | 7.37 µM (active) |
| C=C1C(=O)[C@@]23C(CC[C@@H]1[C@H]2O)[C@@]12CO[C@]3(O)[C@@H](O)[C@@H]1C(C)(C)CC[C@@H]2O (stereo partly specified) | 4.14 µM (active) |
| Oc1ccc(C2CCN(c3ccnc4ccccc34)CC2)cc1O | 16.5 µM (active) |
| CC1(C)CCC(CN2CCN(c3ccc(C(=O)NS(=O)(=O)c4ccc(NCC5CCOCC5)c([N+](=O)[O-])c4)c(Oc4cnc5[nH]ccc5c4)c3)CC2)=C(c2ccc(Cl)cc2)C1 | 0.261 µM (active) |
| NC1=N[C@@]2(c3cc(NC(=O)c4ccc(F)cn4)ccc3F)COC[C@@H]2CS1 | inactive |
| CCc1ccc(OCc2ccccc2C(=O)Nc2ccc3nc(C)cc(N)c3c2)cc1 | 9.27 µM (active) |
| O=c1[nH]cnc2c1ncn2[C@H]1CC[C@@H](CO)O1 | inactive |
| CC(C)(C(=O)NCC(F)(F)C(F)(F)F)C(=O)N[C@@H]1C(=O)Nc2ccccc2-c2ccccc21 | inactive |
| CCCCCCCCCCCC1=C(O)C(=O)C=C(O)C1=O | inactive |
| O=C1c2ccccc2-[n+]2ccc3c([nH]c4ccccc43)c21 | 2.08 µM (active) |
